High-throughput results from PubChem.
KLF5 inhibitor: KLF5 expression inhibitors, primary screen, DLD-1 cells, luminescence. DLD-1 KLF5 promoter-luciferase reporter. AID 1700, 2009. inhibition, % at 5 µM. hit rate 0.23% among 290,000;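 active means inhibition above a per-plate limit of that plate's mean compound inhibition plus 3 SD, cut at about 60% in these data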;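 further: 0% = DMSO wells and 100% = LY294002 at 200 µM; higher means less KLF5 promoter-driven luciferase light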
Ba/F3 V617F tox: reduced viability of JAK2V617F-dependent Ba/F3 cells, primary screen, JAK2V617F inhibitor project, cell-based, Ba/F3 EpoR-JAK2V617F, luminescence; ATP luminescence; AID 1446, 2008; hit rate 1.1% among 220,000; inhibition, % at 5.6 µM;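 active means inhibition above the campaign mean plus 3 SD over all tested compounds, cut at about 24% in these data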;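 further: cytokine-independent growth of Ba/F3 cells driven by EpoR plus mutant JAK2; 0% = DMSO-treated cells and 100% = JAK inhibitor I control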
aSyn UTR inh: MLPCN primary screen, SNCA 5' untranslated region; alpha-synuclein 5'UTR reporter, inhibitor activity; inhibition, % (tested at 7.5 µM); hit rate 0.82% among 300,000; AID 1813, 2009; in the data active means inhibition above about 60%;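 further: H4 neuroglioblastoma cells stably carrying SNCA 5'UTR luciferase fusion; 0% = DMSO wells and 100% = positive control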
IEC-6 tox: cytotoxicity in IEC-6 intestinal epithelial cells, primary screen, cytotoxicity control for KLF5 inhibitor project, cell-based, luminescence; IEC-6 cytotoxicity, luminescence viability; inhibition, % at 5 µM; hit rate 0.78% among 290,000;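 further: 0% = plate median of test compound wells and 100% = cytotoxic reference compound wells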
BaF3 tox: parental Ba/F3 cell viability inhibition, counter-screen for JAK2V617F inhibitor project, murine pro-B, CellTiter-Glo luminescence. CellTiter-Glo ATP luminescence. inhibition, % at 5.6 µM. hit rate 1.1% among 220,000. AID 1486, 2009;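 active means inhibition above a per-campaign cutoff, the mean inhibition of all tested compounds plus 3 SD, cut at about 27% in these data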;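 further: 0% = DMSO wells and 100% = JAK Inhibitor I control wells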
APP transl inh: inhibitors of APP translation via 5'UTR reporter, primary screen, APP 5'UTR luciferase, SH-SY5Y cells; inhibition, % at 2 µM; SH-SY5Y APP 5'UTR-luciferase reporter, luminescence; hit rate 0.82% among 190,000;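 active means inhibition above a set limit, derived from the sample mean plus 3 SD, cut at about 45% in these data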
IEC-6 tox confirm: cytotoxic compounds in IEC-6 epithelial cells, confirmation, cytotoxicity control, cell-based, luminescence | shares compounds with IEC-6 tox | inhibition, % at 5 µM | hit rate 63% among 1,900 | IEC-6 rat intestinal epithelial viability | AID 1907, 2009;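 further: 0% = vehicle and 100% = reference cytotoxic drug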
The depositor's hits bear a star; . = no result given. Most compounds without a hit are left out; they make up all but 2.1% or so of the library. Unless noted, no stated cut-off is given here; in the data, active means inhibition above about 22%; inactive means the rest.

SMILES	KLF5 inhibitor	Ba/F3 V617F tox	aSyn UTR inh	IEC-6 tox	BaF3 tox	APP transl inh	IEC-6 tox confirm
COc1cc2c3c(c1)C(C)=CC(C)(C)N3C(=O)C2=O	-3	-7	-5	87*	-1	30	44*
CCc1ccc(CNC(=O)Cc2ccc(NC(=O)C3=C(C)OCCS3)cc2)cc1	43	.	66*	78*	.	.	53*
CCCCN(C(=O)CSCc1ccc(C)cc1)c1c(N)n(CCC)c(=O)[nH]c1=O	-29	.	13	-2	.	.	.
Cc1ccc(Nc2nc(=O)c3cccnc3s2)cc1	-39	0	-228	37*	7	-68	39*
CCCc1nc2oc3c(NCCN(C)C)ncnc3c2c2c1CCCC2	11	-1	-30	4	-1	-10	.
O=C(CCNC(=O)c1ccc(Cl)cc1)Nc1ccncc1	.	.	-9	.	.	.	.
O=C(c1cc([N+](=O)[O-])ccc1Cl)N1CCc2ccccc21	-19	.	23	1	.	.	.
OCCCNc1c2ccccc2nc2ccccc12	35	.	-155	39*	.	.	26*
COc1ccc(-n2nc([N+](=O)[O-])c(=NCCCN3CCCC3=O)n2O)cc1	-6	-3	-22	-5	2	-9	.
COc1ccccc1S(=O)(=O)Cc1ccc(C(=O)NCCCN2CCN(c3ccc(F)cc3)CC2)o1	-1	.	20	0	.	.	.
COc1cc(NC2CCCCC2O)c2nc(-c3ccc(Cl)cc3)ccc2c1 (centres undefined)	-52	-3	-94	23*	0	.	11
Cc1cccc(NS(=O)(=O)c2ccc(C(=O)NCC(c3ccco3)N(C)C)cc2)c1C (centres undefined)	-42	.	-20	0	.	.	.
C=CCn1c(C)cc(C2=NNC(=Nc3ccc(C)cc3)SC2)c1C	3	0	-4	-5	2	-14	.
COc1ccc(OCC(=O)Nc2ccccc2N2CCCCC2)cc1	56	.	21	70*	.	.	42*
CC(=O)/C(C#N)=C1\NC(=O)C(Cc2ccccc2C)S1 (centres undefined)	40	4	32	71*	9	.	47*
Cc1cc(C)cc(NS(=O)(=O)c2ccc3[nH]cc(C(=O)NCc4ccco4)c(=O)c3c2)c1	-2	64*	31	28*	66*	0	29*
CCOC(=O)Nc1ccc2c(c1)N(C(=O)CCN(CC)CC)c1ccccc1S2=O (centres undefined)	-2	.	-20	23*	.	.	13
COc1ccc(-c2nn(-c3ccccc3)cc2/C=N/O)cc1OC	-54	.	-5	27*	.	.	14
O=C(c1ccc(CS(=O)c2ccccc2Cl)o1)N1CCN(c2ccccn2)CC1 (centres undefined)	40	.	-4	56*	.	.	45*
CCOC(=O)N1CCc2c(sc3c2c(=O)n(-c2ccc(CC)cc2)c(=O)n3CC(=O)NCC2CCCO2)C1 (centres undefined)	-2	.	30	26*	.	.	8
Cc1cc(SCC(=O)c2ccc(O)c(O)c2)n2nc(C)c(-c3ccccc3)c2n1	22	4	2	0	2	.	.
COc1cccc(NC(=O)CSc2nnnn2C2CCCCC2)c1	-16	.	0	1	.	.	.
Brc1ccsc1/C=N/Nc1ccccc1	.	.	-9	.	.	.	.
CC(C)OC(=O)c1ccccc1C(=O)c1ccc(N)c([N+](=O)[O-])c1	0	-3	4	-2	3	7	.
CC(C)c1ccc(O)c(NC(=S)NC(=O)c2cccnc2)c1	18	3	-49	34*	4	12	-3
SMILES	KLF5 inhibitor	Ba/F3 V617F tox	aSyn UTR inh	IEC-6 tox	BaF3 tox	APP transl inh	IEC-6 tox confirm
CCc1ccc(-n2cc(-c3ccc(F)cc3)[n+]3c2SCCC3)cc1	-3	83*	28	28*	74*	4	26*
Cc1cc(C)c(C#N)c(N2CCN(c3ccc(F)cc3)CC2)n1	3	.	0	3	.	.	.
COC(=O)c1cccc(Nc2c3c(nc4ccccc24)CCC3)c1	-7	.	-34	28*	.	.	8
COc1ccc(C)cc1Nc1n[n+](-c2ccccc2)c(-c2ccc(N(C)C)cc2)s1	-21	.	-41	1	.	.	.
COc1cccc(/C(N)=N/OC(=O)Cc2ccccc2[N+](=O)[O-])c1	-82	-1	-77	-6	6	-13	.
Cc1c(C(=O)OC2CCCC2)[nH]c2c1C(=O)CC(c1ccco1)C2 (centres undefined)	56	77*	56	88*	81*	94*	57*
CN(C)c1ccc(NC(=O)CSc2nc3ccccc3c(=O)n2C2CCCCC2)cc1	-4	1	29	2	6	1	.
Cc1nnc(N/N=C/c2cc([N+](=O)[O-])c(N3CCC(C)CC3)cc2N2CCC(C)CC2)n1N	44	2	-19	103*	5	6	12
N#CC1CC(c2ccccc2)Nc2cc(Cl)ccc2N1 (centres undefined)	-64	2	-331	40*	-1	.	21
O=C(CCc1ccccc1)Nc1ccncc1	-15	-3	-11	-2	-4	-20	.
CN(C)c1nc(=NCc2ccco2)ss1	-5	12	-4	97*	8	.	30*
CC[n+]1c(/C=C/N(C)c2ccccc2)n(-c2ccccc2)c2ccc(-c3nc4ccccc4s3)cc21	29	.	120*	58*	.	.	12
O=C(Nc1ccc2oc(-c3ccncc3)nc2c1)c1ccc([N+](=O)[O-])o1	-17	.	-118	95*	.	.	17
Cc1cc2c(sc3c(C)ccc(C)c32)c(C)n1	0	-5	-24	-4	5	.	.
CC(=O)Nc1ccc(S(=O)(=O)N2CCCc3ccccc32)cc1	4	22	-12	40*	20	-11	42*
COc1cc(NC(=O)C2=C(C)OCCS2)c(Cl)cc1C(=O)NCCN(C)C	-33	.	-18	4	.	.	.
COc1ccc(/C=N\NC(=O)c2ccccc2F)cc1COc1ccc(F)cc1	14	.	-48	23*	.	.	14
COc1ccc(Cc2nc(-c3ccc(NC(=O)c4cccnc4)cc3)no2)cc1	-28	10	75*	31*	0	58*	90*
Cc1ccc(S(=O)(=O)N2CCOC2CNC(=O)C(=O)NCCN2CCOCC2)cc1 (centres undefined)	-12	.	18	6	.	.	.
Nc1nc(CCl)nc(Nc2cccc3ccccc23)n1	-5	100*	-18	91*	28*	.	8
O=[N+]([O-])c1cc(S(=O)(=O)C(F)(F)F)ccc1NCC1CCCO1 (centres undefined)	-43	.	-8	3	.	.	.
OC(CNCc1ccccc1C(F)(F)F)C(F)(F)F (centres undefined)	8	-5	17	0	-2	13	.
